# KB-V1 MDR tox = KB-V1 MDR subline cytotoxicity. KB-V1 MDR cells viability, CellTiter-Glo, 72 h. Potency, µM (highest dose often 46.1 µM), actives largely listed as cytotoxic. 400,000 tested, 3.4% active. AID 1347076; note: nearly all actives have a fitted effect of over 60% in size
#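 KB-V1 cells (P-gp-expressing MDR subline of KB-3-1) in phenol-red-free DMEM with 10% FBS were exposed to library compounds over a concentration series for 72 h at 37 degrees C. Viability read by CellTiter-Glo luminescence; concentration-effect curves fitted after normalization.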
# SW480 rereplic = induces DNA re-replication in SW480 colon adenocarcinoma cells; SW480 DNA re-replication, Hoechst DNA content imaging, 48 h; Potency, µM (titrated, usually from 46.1 µM), usual class: activators; 340,000 tested, 1.8% active; AID 624297; note: nearly all actives have a fitted effect of over 55% in size
#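 Hoechst fluorescence of nuclei (405 nm excitation, 500-530 nm emission) measured by plate-scanning imager after 48 hr compound exposure at 37 C; re-replication scored as increased number of nuclei with elevated intensity.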
# TSG101-PTAP inh = blocks PTAP/TSG101 interaction to inhibit HIV-1 budding. Potency, µM (highest dose often 115 µM), actives largely listed as inhibitors. Fluorescence polarization, FITC-PTAP peptide / Tsg101 binding. 340,000 tested, under 10 active. Q99816. AID 493005; active = well fitted inhibition curve with a large enough effect in the main read-out, with a control signal flat, not every such curve was filed as active; inconclusive = small, poorly fitted or top-dose-only effect, or effect the other way, or a change in a side signal; inactive = no such curve, though single readings can be large or run the other way
# Target sequence (Q99816 whole entry, looked up): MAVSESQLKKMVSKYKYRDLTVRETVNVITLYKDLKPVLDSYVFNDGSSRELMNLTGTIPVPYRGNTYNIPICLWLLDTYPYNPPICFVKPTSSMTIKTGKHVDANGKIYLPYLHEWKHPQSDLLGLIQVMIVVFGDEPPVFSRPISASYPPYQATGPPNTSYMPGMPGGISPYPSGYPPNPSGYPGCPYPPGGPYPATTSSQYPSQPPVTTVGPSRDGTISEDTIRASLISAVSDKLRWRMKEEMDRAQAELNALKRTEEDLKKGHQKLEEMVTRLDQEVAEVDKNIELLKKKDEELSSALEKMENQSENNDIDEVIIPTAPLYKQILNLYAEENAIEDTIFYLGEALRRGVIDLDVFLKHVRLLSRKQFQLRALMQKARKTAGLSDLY
#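 Tsg101 binding domain (10 uM final) was mixed with compound and a FITC-labeled PTAP peptide (50 nM final) in HEPES pH 7.5 buffer with NaCl, Tween 20, EDTA and TCEP; fluorescence polarization was read after 20 min at r.t.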
# RGS4 inhibitor = blocks human RGS4-accelerated GTP hydrolysis; P49798; 390,000 tested, 0.039% active; Transcreener GDP fluorescence polarization, RGS4-accelerated GTP hydrolysis; Potency, µM (series often up to 114 µM), actives largely listed as inhibitors; note: nearly all actives have a fitted effect of over 75% in size
# Target sequence (P49798 whole entry, looked up): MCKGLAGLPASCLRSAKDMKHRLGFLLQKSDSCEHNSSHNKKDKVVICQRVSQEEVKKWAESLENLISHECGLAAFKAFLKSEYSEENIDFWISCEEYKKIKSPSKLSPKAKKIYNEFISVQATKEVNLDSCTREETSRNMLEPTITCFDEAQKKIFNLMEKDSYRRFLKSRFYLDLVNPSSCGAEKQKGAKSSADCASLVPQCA
#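 MLSMR compounds (23 nl, pin-transferred) preincubated 10 min at room temperature with a 500nM (2x) first reagent, then RGS4 at 900nM (2x) plus Transcreener GDP mix added; fluorescence polarization (620/688 nm) read before and after 90 min at 30 °C.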
# MCF10A rerep = DNA re-replication induction in MCF 10a cells; MCF 10A DNA re-replication, Hoechst nuclear intensity, 48 h; Potency, µM (doses to about 46.1 µM), actives largely listed as activators; 350,000 tested, 2.9% active; AID 624296; note: nearly all actives have a fitted effect of over 50% in size
# KB-3-1 tox = KB-3-1 parental cell cytotoxicity; KB-3-1 viability, CellTiter-Glo ATP luminescence, 72 h; Potency, µM (series often up to 46.1 µM), hits mostly cytotoxic; 400,000 tested, 1.4% active; note: nearly all actives have a fitted effect of over 60% in size
#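 Using CellTiter-Glo luminescence, growth of non-resistant KB-3-1 adenocarcinoma cells is assessed 72 h after pin-tool compound addition at 37 °C. Normalized responses across the concentration series yield fitted curves.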
# Numbers stand for hits; – = inactive; ? = inconclusive; · = not tested or not shown; [ ] = dose if it differs, or a comment. An excerpt weighted towards active compounds, which were near 6.6% of everything screened. Unless noted, calls come from the whole dose curve; as a rule, active = well fitted curve in the direction sought with a large enough effect; inconclusive = small, poorly fitted or top-dose-only effect, or another doubt; inactive = no such curve, though single readings can be large; an effect the other way counts as inactive or inconclusive.
SMILES,KB-V1 MDR tox,SW480 rereplic,TSG101-PTAP inh,RGS4 inhibitor,MCF10A rerep,KB-3-1 tox
CCCCn1c(N)c(N(CC(C)C)C(=O)c2cc3c(s2)CCCCC3)c(=O)[nH]c1=O,–,7.3µM,–,–,–,–
FC(F)(F)c1nc2ccccc2n2c(-c3ccc(Cl)cc3)nnc12,5.8µM,–,–,–,13µM,4.6µM
O=C(/C=C/c1ccccc1)CCN1CCOCC1,?,8.2µM,–,–,?,?
C(=C\c1nccc2ccccc12)/c1ccc(N2CCOCC2)cc1,?,·,·,·,·,–
Cc1cc(C)cc(-n2c(SCC(=O)NC3CCCCC3)nc3c([nH]c4ccccc43)c2=O)c1,–,·,·,–,·,–
Cc1cc(C)cc(NC(=O)Nc2ccc(NC(=O)c3ccccc3O)cc2)c1,–,20.6µM,–,–,18.4µM,–
Nc1ccc(C(Cc2ccnc3ccccc23)Cc2ccnc3ccccc23)cc1,–,·,·,·,·,?
COc1ccc(S(=O)(=O)N2CCOCC2)cc1NC(=O)COC(=O)c1[nH]c(C)c(C(C)=O)c1C,–,–,–,–,–,–
CCC(=O)N1c2ccc(S(=O)(=O)NCc3ccc(F)cc3)cc2CC1C (configuration not stated),–,·,·,–,·,?
CN1C(=O)/C(=C/c2ccccc2Cl)Sc2ccc(C(=O)N3CCCC3)cc21,–,–,–,–,18µM,–
COc1cc(-c2nc(-c3ccc(NC(=O)c4ccc5c(c4)OCO5)cc3)no2)cc(OC)c1OC,–,?,–,?,9.2µM,–
O=C(NCC(=O)N(CC1CCCO1)C1(C(=O)NC2CCCCC2)CCCCC1)c1ccccc1 (configuration not stated),3.3µM,–,–,–,–,–
Cc1ccc(NC(=O)NCc2c(-n3cccc3)sc3c2CCCC3)c(Cl)c1,–,·,·,–,·,–
NCCCN(Cc1ccccc1)c1ccc(Br)cn1,·,·,·,–,·,·
CCc1cccc(NC(=O)C(CC)n2nc(C)c3sc4ccccc4c3c2=O)c1 (configuration not stated),–,·,·,–,·,–
C/C=C(/CCC1NCCc2c1[nH]c1ccccc21)[Si](C)(C)C (configuration not stated),12µM,?,–,–,?,18µM
Cc1cc(NS(=O)(=O)c2ccccc2)c(C)c(Cl)c1O,20.6µM,–,–,–,–,?
COc1cccc(C(=O)N2CCc3cc(OC)c(OC)cc3C2COc2ccc3c(C)cc(=O)oc3c2)c1 (configuration not stated),?,·,·,–,·,–
O=C(CSc1nc2ccc(NC(=O)CSc3nnnn3-c3ccccc3)cc2s1)Nc1ccccc1,–,–,–,–,?,–
N#C/C(=C/c1ccc2c(c1)OCO2)C(=O)NCCc1c[nH]c2ccccc12,15µM,?,–,–,?,–
COc1ccc(-c2cc(C(F)(F)F)n3ncc(-c4ccccc4)c3n2)cc1,·,·,·,–,·,·
O=C(Nc1ccc(F)cc1F)c1sccc1SCc1cccc(C(F)(F)F)c1,16µM,–,–,–,–,–
O=C(CSc1n[nH]c(-c2ccccn2)n1)Nc1ccc(Cl)cc1,–,9.2µM,–,–,–,?
Cc1ccccc1C(=O)Nc1cccc(-c2nnc(SCC(=O)NCc3ccco3)n2C)c1,–,·,·,·,·,–
Cc1onc(-c2ccccc2Cl)c1C(=O)OCC(=O)N1CCN(c2ccccc2)CC1,8.2µM,–,–,–,?,–
SMILES,KB-V1 MDR tox,SW480 rereplic,TSG101-PTAP inh,RGS4 inhibitor,MCF10A rerep,KB-3-1 tox
Cn1c2ccccc2c2ncn(Cc3ccco3)c(=O)c21,?,–,–,–,–,–
CN(c1ccccc1)S(=O)(=O)c1cccc(NC(=O)c2cc(=O)c3ccccc3o2)c1,?,–,–,–,26µM,–
O=C(O/N=C\c1ccc(N2CCCCC2)c([N+](=O)[O-])c1)c1cccc(Cl)c1,?,–,–,–,–,?
COc1ccc(CNC(=O)COc2ccc(C(=O)c3ccc(F)cc3)cc2)cc1,?,?,–,–,1.2µM,?
COc1cccc(N2CCN(c3c4c(nc5ncnn35)CCC4)CC2)c1,?,–,–,–,–,23µM
Cc1cccc(NC(=O)CSc2nc(=O)n(CCN3CCOCC3)c3c2CCC3)c1C,·,·,·,–,·,·
CN(C)C(CNc1ncnc2sc3c(c12)CCCCC3)c1ccco1 (configuration not stated),?,–,–,–,–,–
COc1ccc(OC)c(N(CC(=O)N2CCN(c3cc(Cl)ccc3C)CC2)S(C)(=O)=O)c1,23µM,–,–,–,–,–
Cn1cnc(S(=O)(=O)N2CCC(C(=O)N3CCN(c4ccc(Cl)cc4)CC3)CC2)c1,·,·,·,–,·,·
c1ccc2c(CSc3nnc(-c4ccncc4)o3)cccc2c1,14.6µM,–,–,–,?,–
COCCCNc1c2c3c(cccc3[nH]c1=O)C(=O)c1ccccc1-2,2.1µM,18µM,?,–,15µM,5.8µM
Cc1sc(N/N=C/c2cccnc2)nc1-c1ccccc1,12µM,?,–,–,?,?
Cc1nc(SCC(=O)Nc2ccccc2)c2oc3ccccc3c2n1,–,–,–,–,12µM,–
Cc1onc(-c2ccccc2Cl)c1C(=O)N1CCCCC1,–,–,–,–,–,–
CC(C)(C)c1cc(NC(=O)Nc2ccc(Cl)cc2Cl)no1,–,–,–,–,18.4µM,–
COc1ccc(N(CC(=O)Nc2cc(Cl)ccc2OC)S(=O)(=O)c2c(C)noc2C)cc1,3.3µM,?,–,–,?,4.6µM
Cc1ccc2nc(SC(C)C(=O)Nc3cccc([N+](=O)[O-])c3)[nH]c2c1 (configuration not stated),4.1µM,–,–,–,–,?
CCOC(=O)c1sc(-c2ccc(Cl)cc2Cl)nc1O,–,21µM,–,–,?,–
CCOc1ccccc1C(=O)N/N=C/c1coc2ccc(Cl)cc2c1=O,–,15µM,–,–,15µM,?
CCOC(=O)c1c(C)oc2c(F)c(F)c(F)c(F)c2c1=O,?,?,–,–,6.51µM,?
O=CN1Cc2[nH]c3ccccc3c2N(c2ccc(Cl)cc2)C1=O,–,–,–,–,?,–
CN(c1ccccc1)S(=O)(=O)c1cccc(NC(=O)c2ccncc2)c1,–,–,–,–,–,?
CCn1cnc2c(=O)oc3ccc(S(=O)(=O)Nc4ccc(OC)cc4)cc3c21,–,·,·,–,·,–
COc1cccc(CN2CCCC(C(=O)Nc3ccc(-c4cscn4)cc3)C2)c1 (configuration not stated),21µM,?,·,–,–,?
c1ccc(CSc2nc3ncccc3[nH]2)cc1,·,·,·,–,·,·
